# Data as given in ChEMBL document CHEMBL3988442, “University of Dundee, Small-Polar-MMV Screening Library” (2021).
# For some assays here: Potency and affinity values are given separately.
# What was measured:
# Set-up in all cases: scale not given: direction of the effect not stated beside the values
# [1] = target: Protein translocase subunit SecA (Escherichia coli (strain K12)) (UniProt P10408); test: Assay to Identify E. coli SecA ATPase Inhibitors; type: functional; conditions: 30 µM
# [2] = target: T1, Ubiquitin-activating enzyme e1, putative (Leishmania donovani (strain BPK282A1)) (UniProt E9BSI1); test: Leishmania donovani Ubiquitin Activating Enzyme (LdE1); type: functional; conditions: 30 µM
# T1 sequence (whole entry): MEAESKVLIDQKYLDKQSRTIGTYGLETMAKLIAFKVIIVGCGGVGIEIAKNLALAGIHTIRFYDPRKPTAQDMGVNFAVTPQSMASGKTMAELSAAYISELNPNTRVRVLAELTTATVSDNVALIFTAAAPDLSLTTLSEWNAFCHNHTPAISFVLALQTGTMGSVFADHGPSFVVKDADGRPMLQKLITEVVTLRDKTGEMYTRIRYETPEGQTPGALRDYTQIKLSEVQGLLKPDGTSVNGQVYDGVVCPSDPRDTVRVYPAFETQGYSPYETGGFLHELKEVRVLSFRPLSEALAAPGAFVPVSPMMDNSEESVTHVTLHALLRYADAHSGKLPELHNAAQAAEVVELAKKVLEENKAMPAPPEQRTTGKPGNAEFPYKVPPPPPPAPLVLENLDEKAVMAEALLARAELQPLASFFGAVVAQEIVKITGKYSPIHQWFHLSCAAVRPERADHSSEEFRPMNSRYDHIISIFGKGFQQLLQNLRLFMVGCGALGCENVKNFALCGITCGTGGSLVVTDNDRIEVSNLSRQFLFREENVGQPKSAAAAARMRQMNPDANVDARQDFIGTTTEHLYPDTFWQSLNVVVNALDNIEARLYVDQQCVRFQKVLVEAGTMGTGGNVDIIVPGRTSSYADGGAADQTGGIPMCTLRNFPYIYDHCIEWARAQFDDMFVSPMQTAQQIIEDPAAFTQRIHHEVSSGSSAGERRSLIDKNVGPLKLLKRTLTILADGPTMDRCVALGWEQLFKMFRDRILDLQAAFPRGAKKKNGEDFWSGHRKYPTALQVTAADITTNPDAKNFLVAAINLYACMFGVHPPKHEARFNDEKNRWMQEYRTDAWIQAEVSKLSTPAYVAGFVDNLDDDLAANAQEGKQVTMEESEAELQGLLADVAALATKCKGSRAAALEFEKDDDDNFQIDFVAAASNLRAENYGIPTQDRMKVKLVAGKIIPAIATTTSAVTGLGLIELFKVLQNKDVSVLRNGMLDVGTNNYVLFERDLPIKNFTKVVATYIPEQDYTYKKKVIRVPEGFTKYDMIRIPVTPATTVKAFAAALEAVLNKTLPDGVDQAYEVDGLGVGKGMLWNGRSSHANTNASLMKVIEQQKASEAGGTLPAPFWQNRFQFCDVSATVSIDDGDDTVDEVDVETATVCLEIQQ
# [3] = target: AMP-activated protein kinase, AMPK (Homo sapiens) (UniProt P54646+O43741+P54619+Q9UGJ0+Q9Y478+Q13131+Q9UGI9); test: AMP-dependent Kinase enzyme assay. An in vitro enzyme assay that detects ADP turnover that is directly proportional to AMPK activity. This uses naive AMPK that is activated during the assay with MK-8722; type: functional; conditions: 30 µM
# [4] = target: Sialic acid-binding Ig-like lectin 9 (Homo sapiens) (UniProt Q9Y336); test: Hs-Siglec9 ALPHAscreen SOP 20170721; conditions: 10 µM
# Sequence of Sialic acid-binding Ig-like lectin 9 (Homo sapiens) (Q9Y336 whole entry): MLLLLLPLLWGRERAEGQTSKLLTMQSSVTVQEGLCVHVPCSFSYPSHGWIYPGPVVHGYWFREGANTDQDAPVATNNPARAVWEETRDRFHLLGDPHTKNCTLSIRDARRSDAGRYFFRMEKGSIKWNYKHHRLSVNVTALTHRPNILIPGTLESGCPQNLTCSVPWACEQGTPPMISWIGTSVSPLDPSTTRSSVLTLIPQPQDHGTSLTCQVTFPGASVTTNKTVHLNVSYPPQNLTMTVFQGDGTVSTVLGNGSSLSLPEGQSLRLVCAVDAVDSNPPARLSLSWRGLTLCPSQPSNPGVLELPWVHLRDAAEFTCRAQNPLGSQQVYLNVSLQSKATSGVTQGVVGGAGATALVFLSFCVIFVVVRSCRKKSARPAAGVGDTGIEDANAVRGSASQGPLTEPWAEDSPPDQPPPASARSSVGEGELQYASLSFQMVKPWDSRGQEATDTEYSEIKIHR
# Trypanosoma cruzi = test: Trypanosoma cruzi phosphomannomutase and mannose-1-phosphate guanylyltransferase assay; type: functional; conditions: 10 µM
# [5] = target: T2, Arginase-2, mitochondrial (Homo sapiens) (UniProt P78540); test: in vitro enzyme assay to detect the production of urea directly proportional to the activity of Arginase II; type: functional; conditions: 33.3 µM; further: in the data most compounds retested in dose-response had high values
# T2 sequence (whole entry): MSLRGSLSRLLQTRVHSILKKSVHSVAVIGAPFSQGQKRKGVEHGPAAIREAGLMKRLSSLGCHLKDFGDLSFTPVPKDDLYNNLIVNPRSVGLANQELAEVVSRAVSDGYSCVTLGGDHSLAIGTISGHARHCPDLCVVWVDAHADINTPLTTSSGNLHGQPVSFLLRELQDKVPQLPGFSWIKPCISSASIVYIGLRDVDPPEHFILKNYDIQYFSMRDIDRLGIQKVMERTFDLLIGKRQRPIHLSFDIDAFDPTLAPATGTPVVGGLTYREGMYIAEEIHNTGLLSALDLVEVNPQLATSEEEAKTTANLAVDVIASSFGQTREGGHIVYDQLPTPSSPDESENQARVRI
# [6] = target: T3, Proteasome subunit beta (Trypanosoma cruzi) (UniProt O96673); test: Trypanosoma cruzi proteasome chymotrypsin-like activity (TcProtChymo) assay.; further: in the data most compounds retested in dose-response had high values; type: functional; conditions: 9.37 µM
# T3 sequence (whole entry): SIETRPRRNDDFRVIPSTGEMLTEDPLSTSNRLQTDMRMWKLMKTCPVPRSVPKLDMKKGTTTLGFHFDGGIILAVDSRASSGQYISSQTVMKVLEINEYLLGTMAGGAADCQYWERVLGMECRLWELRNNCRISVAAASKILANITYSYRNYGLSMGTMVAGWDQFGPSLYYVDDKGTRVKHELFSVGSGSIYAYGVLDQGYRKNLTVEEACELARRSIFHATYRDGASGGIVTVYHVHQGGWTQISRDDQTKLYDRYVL
# Homo sapiens = species on record: Homo sapiens; test: To identify inhibition of the IFN signalling (Jak-Stat) pathway via expression of an eGFP reporter gene under the control of an IFN-stimulated response element (ISRE) containing MxA promoter.; type: functional; conditions: 30 µM
# [7] = target: T4, Tyrosyl-tRNA synthetase, putative (Trypanosoma cruzi (strain CL Brener)) (UniProt Q4DSP6); test: Trypanosoma cruzi tyrosyl tRNA synthetase (TcYRS) _High Tyrosine SOP; type: functional; conditions: 30 µM; further: in the data most compounds retested in dose-response had high values
# T4 sequence (whole entry): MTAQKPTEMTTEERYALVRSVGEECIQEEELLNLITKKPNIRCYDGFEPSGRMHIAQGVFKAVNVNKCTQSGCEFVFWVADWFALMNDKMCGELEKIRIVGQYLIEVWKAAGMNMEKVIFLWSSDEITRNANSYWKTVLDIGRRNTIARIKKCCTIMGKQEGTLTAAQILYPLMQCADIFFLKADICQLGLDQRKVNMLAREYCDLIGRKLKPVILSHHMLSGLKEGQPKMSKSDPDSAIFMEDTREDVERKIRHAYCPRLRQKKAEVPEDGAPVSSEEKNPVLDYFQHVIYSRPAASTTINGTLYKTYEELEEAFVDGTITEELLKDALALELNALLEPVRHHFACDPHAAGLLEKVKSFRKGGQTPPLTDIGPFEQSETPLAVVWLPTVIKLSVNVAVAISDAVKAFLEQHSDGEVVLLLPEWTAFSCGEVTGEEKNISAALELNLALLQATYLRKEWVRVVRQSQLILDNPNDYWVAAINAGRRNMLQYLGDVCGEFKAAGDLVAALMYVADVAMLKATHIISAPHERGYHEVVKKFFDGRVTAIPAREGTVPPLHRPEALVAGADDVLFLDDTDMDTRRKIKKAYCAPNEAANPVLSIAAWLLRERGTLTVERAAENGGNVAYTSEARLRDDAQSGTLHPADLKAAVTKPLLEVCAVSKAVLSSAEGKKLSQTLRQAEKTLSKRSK
# [8] = target: T4, Tyrosyl-tRNA synthetase, putative (Trypanosoma cruzi (strain CL Brener)); test: Trypanosoma cruzi tyrosyl tRNA synthetase (TcYRS) SOP; type: functional; conditions: 30 µM
# [9] = target: Chromo domain-containing protein 1 (Saccharomyces cerevisiae (strain ATCC 204508 / S288c) (Baker's yeast)) (UniProt P32657); test: ScCHD-1 Enzyme Inhibition Assay; type: functional; conditions: 30 µM; further: in the data most compounds retested in dose-response had high values
# Sequence of Chromo domain-containing protein 1 (Saccharomyces cerevisiae (strain ATCC 204508 / S288c) (Baker's yeast)) (P32657 whole entry, the tested form may be a part): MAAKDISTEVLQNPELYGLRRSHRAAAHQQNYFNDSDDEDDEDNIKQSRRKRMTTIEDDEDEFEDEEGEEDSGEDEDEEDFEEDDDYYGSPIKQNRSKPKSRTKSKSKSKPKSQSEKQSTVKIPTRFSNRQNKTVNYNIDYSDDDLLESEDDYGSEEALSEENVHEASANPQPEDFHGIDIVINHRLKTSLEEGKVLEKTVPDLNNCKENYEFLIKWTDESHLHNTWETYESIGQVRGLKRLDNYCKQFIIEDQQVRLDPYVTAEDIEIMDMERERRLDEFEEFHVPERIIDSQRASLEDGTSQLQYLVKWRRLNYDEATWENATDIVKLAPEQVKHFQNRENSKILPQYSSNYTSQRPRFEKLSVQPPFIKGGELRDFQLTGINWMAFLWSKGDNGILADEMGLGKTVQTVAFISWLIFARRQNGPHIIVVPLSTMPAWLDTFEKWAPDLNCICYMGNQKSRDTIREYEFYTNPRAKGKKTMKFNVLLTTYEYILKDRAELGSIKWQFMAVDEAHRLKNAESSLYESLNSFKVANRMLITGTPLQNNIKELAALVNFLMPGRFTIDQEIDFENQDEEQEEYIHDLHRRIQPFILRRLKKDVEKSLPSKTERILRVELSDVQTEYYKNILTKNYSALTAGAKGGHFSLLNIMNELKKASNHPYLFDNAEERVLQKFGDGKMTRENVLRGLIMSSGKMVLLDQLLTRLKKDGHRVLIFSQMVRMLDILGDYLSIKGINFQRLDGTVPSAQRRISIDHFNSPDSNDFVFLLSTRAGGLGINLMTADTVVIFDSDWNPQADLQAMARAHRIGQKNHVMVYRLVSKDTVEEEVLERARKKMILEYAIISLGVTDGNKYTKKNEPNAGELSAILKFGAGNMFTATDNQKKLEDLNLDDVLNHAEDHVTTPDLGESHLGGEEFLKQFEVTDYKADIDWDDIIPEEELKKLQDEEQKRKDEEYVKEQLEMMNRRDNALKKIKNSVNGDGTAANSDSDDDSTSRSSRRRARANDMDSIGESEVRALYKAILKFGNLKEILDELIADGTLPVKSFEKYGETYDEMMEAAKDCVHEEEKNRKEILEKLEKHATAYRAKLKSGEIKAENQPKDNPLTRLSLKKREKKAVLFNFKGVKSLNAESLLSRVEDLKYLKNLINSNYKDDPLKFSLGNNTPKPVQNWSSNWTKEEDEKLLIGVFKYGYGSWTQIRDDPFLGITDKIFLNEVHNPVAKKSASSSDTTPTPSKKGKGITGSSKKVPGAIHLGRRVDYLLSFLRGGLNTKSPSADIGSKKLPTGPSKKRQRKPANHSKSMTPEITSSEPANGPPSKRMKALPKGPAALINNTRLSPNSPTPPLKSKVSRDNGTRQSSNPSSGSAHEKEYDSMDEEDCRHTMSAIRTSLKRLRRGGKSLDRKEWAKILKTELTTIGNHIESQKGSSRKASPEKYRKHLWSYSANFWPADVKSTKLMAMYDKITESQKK
# Sequence of Protein translocase subunit SecA (Escherichia coli (strain K12)) (P10408 whole entry): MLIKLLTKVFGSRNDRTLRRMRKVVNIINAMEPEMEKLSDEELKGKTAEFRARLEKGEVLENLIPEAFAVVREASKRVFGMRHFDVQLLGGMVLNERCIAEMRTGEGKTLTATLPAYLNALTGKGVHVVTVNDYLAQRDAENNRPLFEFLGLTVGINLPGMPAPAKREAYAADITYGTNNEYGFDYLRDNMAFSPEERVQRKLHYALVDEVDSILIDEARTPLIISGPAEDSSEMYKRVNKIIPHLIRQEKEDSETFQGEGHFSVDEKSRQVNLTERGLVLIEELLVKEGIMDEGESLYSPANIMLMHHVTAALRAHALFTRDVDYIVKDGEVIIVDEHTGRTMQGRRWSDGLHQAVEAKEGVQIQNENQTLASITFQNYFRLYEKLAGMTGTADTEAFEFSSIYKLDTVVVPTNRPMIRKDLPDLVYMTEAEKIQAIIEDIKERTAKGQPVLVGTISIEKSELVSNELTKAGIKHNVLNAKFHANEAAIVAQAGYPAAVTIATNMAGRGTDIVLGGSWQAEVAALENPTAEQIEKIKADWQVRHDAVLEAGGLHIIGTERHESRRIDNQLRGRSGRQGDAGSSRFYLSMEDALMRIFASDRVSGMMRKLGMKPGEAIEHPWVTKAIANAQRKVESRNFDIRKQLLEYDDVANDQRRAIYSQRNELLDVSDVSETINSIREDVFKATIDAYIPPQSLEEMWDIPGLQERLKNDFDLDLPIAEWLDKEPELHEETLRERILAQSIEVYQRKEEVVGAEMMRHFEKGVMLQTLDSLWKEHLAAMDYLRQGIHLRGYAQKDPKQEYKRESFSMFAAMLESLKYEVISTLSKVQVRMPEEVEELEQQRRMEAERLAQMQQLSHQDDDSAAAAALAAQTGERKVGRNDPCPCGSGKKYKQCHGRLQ
compound,measurement,setting,value
Cc1csc(N2CCN(C(=O)CCNc3ncccn3)CC2)n1,Percent Effect,[1],-4.07%
same,Percent Effect,[2],16.2%
same,Percent Effect,[3],-2.35%
same,Percent Effect,[4],-1.96%
same,Percent Effect,Trypanosoma cruzi,1.42%
same,Percent Effect,[5],-6.41%
same,Percent Effect,[6],5.04%
same,Percent Effect,Homo sapiens,14.1%
same,Percent Effect,[7],-61.6%
same,Percent Effect,[8],16.1%
same,Percent Effect,[9],-9.84%
CCc1nc(CC(=O)N2CCn3c(nnc3C(C)C)C2)cs1,Percent Effect,[1],-3.31%
same,Percent Effect,[2],0%
same,Percent Effect,[3],1.23%
same,Percent Effect,[4],1.14%
same,Percent Effect,Trypanosoma cruzi,3.95%
same,Percent Effect,[5],-1.92%
same,Percent Effect,[6],3.68%
same,Percent Effect,Homo sapiens,-11.4%
same,Percent Effect,[7],2.45%
same,Percent Effect,[8],12.2%
same,Percent Effect,[9],-11%
Cc1cc(CN2CCC(c3ccnn3CCO)CC2)no1,Percent Effect,[1],-3.65%
same,Percent Effect,[2],20.2%
same,Percent Effect,[3],-6.78%
same,Percent Effect,[4],7.01%
same,Percent Effect,Trypanosoma cruzi,6.7%
same,Percent Effect,[5],3.8%
same,Percent Effect,[6],7.45%
same,Percent Effect,Homo sapiens,-6.11%
same,Percent Effect,[7],4.43%
same,Percent Effect,[8],21.5%
same,Percent Effect,[9],-6.58%
COc1cc2nc3n(c(=O)c2cc1OC)CCN(C)CC3,Percent Effect,[1],-7.78%
same,Percent Effect,[2],1.35%
same,Percent Effect,[3],11.9%
same,Percent Effect,[4],1.61%
same,Percent Effect,Trypanosoma cruzi,-3.56%
same,Percent Effect,[5],-3.48%
same,Percent Effect,[6],0.312%
same,Percent Effect,Homo sapiens,0.926%
same,Percent Effect,[7],2.15%
same,Percent Effect,[8],3.9%
same,Percent Effect,[9],-5.62%
Cc1cccnc1CN1CCC(c2nnc(Cn3cccn3)n2C)CC1,Percent Effect,[1],-4.04%
same,Percent Effect,[2],1.39%
same,Percent Effect,[3],0.385%
same,Percent Effect,[4],-7.79%
same,Percent Effect,Trypanosoma cruzi,-3.98%
same,Percent Effect,[5],2.21%
same,Percent Effect,[6],8.95%
same,Percent Effect,Homo sapiens,-6.28%
same,Percent Effect,[7],3.16%
same,Percent Effect,[8],10.3%
same,Percent Effect,[9],-2.58%
COc1cc(C)sc1C(=O)N1CCC(Nc2cccnc2)CC1,Percent Effect,[1],-6.41%
same,Percent Effect,[2],-121%
same,Percent Effect,[3],0.841%
same,Percent Effect,[4],37.6%
same,Percent Effect,Trypanosoma cruzi,3.17%
same,Percent Effect,[5],3.19%
same,Percent Effect,[6],3%
same,Percent Effect,Homo sapiens,5.06%
same,Percent Effect,[7],8.33%
same,Percent Effect,[8],11.1%
same,Percent Effect,[9],0.713%
CC(Cn1cccn1)NC(=O)N(C)Cc1ccc(Cl)s1 (stereo not given),Percent Effect,[1],-7.83%
same,Percent Effect,[2],2.53%
same,Percent Effect,[3],-3.14%
same,Percent Effect,[4],9.63%
same,Percent Effect,Trypanosoma cruzi,7.27%
same,Percent Effect,[5],-8.37%
same,Percent Effect,[6],0.409%
same,Percent Effect,Homo sapiens,2.27%
same,Percent Effect,[7],-1.48%
same,Percent Effect,[8],3.8%
same,Percent Effect,[9],-2.46%
CC(C)(NCC(=O)NCC(F)(F)F)c1ccc2c(c1)OCCO2,Percent Effect,[1],-1.45%
same,Percent Effect,[2],13.5%
same,Percent Effect,[3],-7.25%
same,Percent Effect,[4],1.31%
same,Percent Effect,Trypanosoma cruzi,-4.06%
same,Percent Effect,[5],17.2%
same,Percent Effect,[6],16%
same,Percent Effect,Homo sapiens,5.37%
same,Percent Effect,[7],1.48%
same,Percent Effect,[8],18.5%
same,Percent Effect,[9],-4.3%
c1ccc(-c2noc(CN3CCC(c4ccn[nH]4)CC3)n2)cc1,Percent Effect,[1],1.64%
same,Percent Effect,[2],-8.11%
same,Percent Effect,[3],-9.82%
same,Percent Effect,[4],9.87%
same,Percent Effect,Trypanosoma cruzi,3.09%
same,Percent Effect,[5],26.2%
same,Percent Effect,[6],21.9%
same,Percent Effect,Homo sapiens,-10.4%
same,Percent Effect,[7],4.76%
same,Percent Effect,[8],14.6%
same,Percent Effect,[9],-1.3%
Cn1cc(CN2CCn3c(CNC(=O)c4cccn4C)cnc3C2)cn1,Percent Effect,[1],1.54%
same,Percent Effect,[2],10.7%
same,Percent Effect,[3],-1.53%
same,Percent Effect,[4],26.8%
same,Percent Effect,Trypanosoma cruzi,-0.193%
same,Percent Effect,[5],-52.1%
same,Percent Effect,[6],14%
same,Percent Effect,Homo sapiens,0.903%
same,Percent Effect,[7],7.29%
same,Percent Effect,[8],22.5%
same,Percent Effect,[9],-7.88%
